# M1 antag: blocks human M1 muscarinic receptor; P11229; CHO-K1 hM1, Fluo-8 calcium fluorescence, ACh EC80 antagonist; inhibition, % at 3 µM; hit rate 1.3% among 360,000; AID 588852;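 active = percent inhibition above its own plate's cutoff, namely the mean of that plate's compound wells plus 3 SD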;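 note: peak over basal fluorescence ratio during 140 s after agonist addition; 0% = ACh EC80 plus DMSO and 100% = DMSO alone without agonist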
# Target sequence (P11229 whole entry, looked up): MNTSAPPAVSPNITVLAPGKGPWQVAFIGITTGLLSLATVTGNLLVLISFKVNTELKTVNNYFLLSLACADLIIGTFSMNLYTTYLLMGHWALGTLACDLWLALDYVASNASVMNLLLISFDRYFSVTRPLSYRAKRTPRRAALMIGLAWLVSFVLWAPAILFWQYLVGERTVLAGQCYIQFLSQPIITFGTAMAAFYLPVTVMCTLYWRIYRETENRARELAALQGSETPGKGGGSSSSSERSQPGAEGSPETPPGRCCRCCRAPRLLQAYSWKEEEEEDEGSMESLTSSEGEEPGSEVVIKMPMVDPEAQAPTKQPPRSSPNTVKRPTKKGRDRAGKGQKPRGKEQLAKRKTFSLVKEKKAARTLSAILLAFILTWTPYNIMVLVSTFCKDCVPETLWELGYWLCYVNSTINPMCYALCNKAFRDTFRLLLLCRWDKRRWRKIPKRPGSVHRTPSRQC
# M1 PAM parental: M1 PAM counterscreen hit in parental CHO-K1 cells. ATP EC20, Fluo-8 calcium fluorescence; 0% at ATP EC20, 100% at ATP max. activation, % at 3 µM. hit rate 0.02% among 360,000;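 active = activation above the run cutoff, the mean activation of all test compounds plus 3 SD, cut at about 40% in these data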;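 note: peak over basal fluorescence ratio in a 140 s read after ATP addition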
# M1 PAM: positive allosteric modulators of human M1 muscarinic receptor; AID 588819; hit rate 0.088% among 360,000; P11229; CHO-K1 hM1, Fluo-8 calcium fluorescence, ACh EC20; 0% = ACh EC20, 100% = maximal ACh; activation, % at 3 µM; in the data active = activation above about 19%, passing the limit was not always enough
# CHO-K1 Ca ag: counter-screen for M1 agonists: effect in parental CHO-K1 cells; Fluo-8 calcium fluorescence; scaled to maximal ATP response, vehicle zero; activation, % at 3 µM; hit rate 0.48% among 360,000; in the data active = activation above about 15%;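 note: untransfected CHO-K1 host cells lacking M1 receptor as counterscreen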
# CHRM1 agonist: human M1 muscarinic receptor agonism; P11229; CHO-K1 hM1, Fluo-8 calcium fluorescence, agonist mode; 0% DMSO, 100% acetylcholine EC100; activation, % at 3 µM; hit rate 0.33% among 360,000;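 active = activation above the run's mean compound activation plus 3 SD, cut at about 16% in these data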;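 note: peak over basal fluorescence ratio within a 140 s kinetic read after compound addition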
# CHO-K1 Ca antag: nonselective inhibitor or artifact in parental CHO-K1 cells | ATP-induced calcium, Fluo-8 fluorescence | inhibition, % at 3 µM | hit rate 0.6% among 360,000;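 active = inhibition above a per-plate cutoff, the plate's mean sample inhibition plus 3 SD, cut at about 24% in these data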;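 note: 0% = DMSO plus EC80 ATP and 100% = DMSO alone without ATP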
# Starred values were filed as active, the others as inactive. An excerpt weighted towards active compounds, which were near 2.3% of everything screened.
SMILES,M1 antag,M1 PAM parental,M1 PAM,CHO-K1 Ca ag,CHRM1 agonist,CHO-K1 Ca antag
NC(=O)CC(NC(=O)Cc1ccc(Br)cc1)c1ccc(N2CCc3ccccc3C2)c([N+](=O)[O-])c1 (stereo not drawn),0,-17,0,0,-7,-1
CC(C)CNC(=O)CSc1nc(-c2cccs2)cc(C(F)(F)F)n1,-15,-6,-4,-1,-3,24*
CCCC(C(=O)Nc1ccc(S(=O)(=O)N2CCOCC2)cc1)c1ccccc1 (stereo not drawn),7,16,1,19*,20*,1
COc1c(Cl)c(=O)oc2ccc(Cl)cc12,-13,16,7,0,-6,-17
O=C(C1COc2ccccc2O1)N1CCN(c2ccccc2Cl)CC1 (stereo not drawn),-11,15,9,0,-6,-2
CCOC(=O)C1=CCN(S(=O)(=O)c2ccccc2Cl)C1c1ccc(Cl)c(Cl)c1 (stereo not drawn),14,7,-12,1,-6,8
c1ccc(CN2CCC(Nc3nc(-c4cccs4)nc4ccccc34)CC2)cc1,2,21,8,16*,-1,-4
O=C(O)CN(c1ccc(F)cc1)S(=O)(=O)c1ccc2c(c1)OCCO2,-18,5,13,0,-3,-5
Cc1cc(C)cc(N(CC(=O)NC(C)(C)C)C(=O)CNC(=O)c2cccs2)c1,1,24,8,0,-10,-4
C=C1CCC2C(C)(C(=O)O)CCCC2(C)C1CCC(CO)CCO (stereo not drawn),-6,-3,3,0,-3,-11
CCn1c(=Nc2ccc(N3CCOCC3)cc2)ccc2ccccc21,10,-5,-13,0,-10,14
CN(C)S(=O)(=O)c1ccc(NC(=O)c2cc(-c3cccs3)nc3ccccc23)cc1,42*,-6,-16,6,-1,10
CCn1c(=O)c(=O)[nH]c2cc(C(=O)NCc3ccc(F)cc3)ccc21,-3,11,6,1,-5,-15
CCOCCCNC(=O)CCn1nc(-c2ccc(Cl)cc2)ccc1=O,-1,6,2,2,-4,-6
COc1cccc(COC(=O)CSCC(=O)Nc2ccc(C)cc2)c1OC,-10,7,5,5,0,-7
COCCCNc1nc(N)c([N+](=O)[O-])c(Nc2ccccc2OC)n1,-18,11,10,20*,11,5
O=C(O)c1ccccc1C(=O)NC1CCCc2ccccc21 (stereo not drawn),7,15,-1,0,-2,2
CCN(c1ccc(NS(=O)(=O)c2cc(Cl)ccc2Cl)cc1)C(C)C,76*,14,-26,0,-13,-13
OCCN(CCO)CC(O)CN1c2ccccc2Sc2ccccc21 (stereo not drawn),9,-3,-7,1,-7,5
CCOC(=O)N1CCC(NCCNC(=O)c2ccccc2Cl)CC1,38*,-7,-16,0,43*,10
Cn1c(Cc2ccccc2)nnc1SCC(=O)c1ccc(Br)s1,22*,8,-24,0,-7,-1
O=C(NCc1ccc(F)cc1)c1cccc2c1C(=O)c1ccc(N3CCC(N4CCCCC4)CC3)cc1S2(=O)=O,40*,-3,-25,3,-8,10
COc1ccccc1CNC(=O)c1n[nH]c2ccccc12,-13,9,8,17*,2,8
CCCCC1(Cc2ccc([N+](=O)[O-])cc2)C(=O)N(c2ccccc2)N(c2ccccc2)C1=O,36*,6,-9,3,-2,18
COc1ccc(NS(=O)(=O)c2csc(C(N)=O)c2)cc1,-13,-11,6,1,-1,-13
COC(=O)CCC(NS(=O)(=O)OCC(Cl)(Cl)Cl)c1ccccc1 (stereo not drawn),2,2,-2,0,-5,-7
Cn1cccc1C(=O)NCc1ccc(S(N)(=O)=O)cc1,-14,-8,15,1,-1,2
CC1(C2CC2)NC(=O)N(CC(=O)N2CCN(c3ccccc3)CC2)C1=O (stereo not drawn),-12,25,18,1,0,-19
CCN(CC)CCCNC(=O)CCn1nc(-c2ccccc2)ccc1=O,20,-29,-9,0,-6,15
CC(=O)NCCNc1nc(NCc2ccccc2)nc2ccsc12,8,-11,-27,10,32*,9

# Source: PubChem (The Scripps Research Institute Molecular Screening Center)
